Assay outcomes from PubChem.
Neddyl block: inhibitors of human cullin neddylation; inhibition, % at 25 µM; P61081+Q13564; 360,000 tested, 0.58% active; TR-FRET cullin neddylation, biochemical; AID 651699; in the data active means inhibition above about 36%
GRK2 aptamer HTS: inhibitors of human GRK2 displacing RNA aptamer; bead flow cytometry, FAM-aptamer displacement from GRK2; AID 488847; 330,000 tested, 0.59% active; inhibition of aptamer binding, % at 10 µM;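 active means inhibition of aptamer binding above 40%, roughly 3 SD of noise, on plates passing a quality check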;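 further: median bead fluorescence of bound FAM aptamer so fluorescent compounds give negative values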
H9c2 protect: protects H9c2 cardiomyocytes from peroxide injury | protection from H2O2 cell death, % at 20 µM | H2O2 injury protection, ATPLite, 2 h | 360,000 tested, 0.63% active;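 active means compounds giving at least 50% protection of heart cells from peroxide-induced death in the single-dose screen, raw or plate-pattern-corrected value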;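 further: 0% = DMSO wells with peroxide and 100% = DMSO wells without peroxide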
HDAC3 inhib: blocks human histone deacetylase 3. recombinant HDAC3, fluorogenic peptide/trypsin coupled, fluorescence. inhibition, % at 8.3 µM. 320,000 tested, 0.15% active; in the data active means inhibition above about 26%, passing the limit was not always enough
Target sequence (O15379 whole entry, looked up): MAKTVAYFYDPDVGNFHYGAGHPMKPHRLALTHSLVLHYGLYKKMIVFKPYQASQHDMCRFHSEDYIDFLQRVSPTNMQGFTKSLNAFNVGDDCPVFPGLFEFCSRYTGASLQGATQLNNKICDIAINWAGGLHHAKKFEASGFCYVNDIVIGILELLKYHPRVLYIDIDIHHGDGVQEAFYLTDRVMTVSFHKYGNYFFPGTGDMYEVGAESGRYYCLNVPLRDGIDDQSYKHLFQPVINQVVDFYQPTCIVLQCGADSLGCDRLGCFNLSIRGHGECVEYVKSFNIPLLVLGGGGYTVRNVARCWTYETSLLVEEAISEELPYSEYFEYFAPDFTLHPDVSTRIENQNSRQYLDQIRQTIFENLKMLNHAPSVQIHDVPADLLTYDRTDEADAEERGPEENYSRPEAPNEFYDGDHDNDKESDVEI
* marks the source's active call; other numbers are inactive results; x = not tested or not shown. An excerpt weighted towards active compounds, which were near 1.8% of everything screened.

SMILES	Neddyl block	GRK2 aptamer HTS	H9c2 protect	HDAC3 inhib
Cc1ccc2ccc(C(Nc3ccccn3)c3ccccc3)c(O)c2n1 (stereo not drawn)	24	2	88*	x
CCn1c(SCC(=O)Nc2ccccc2N2CCCCC2)nc2c1c(=O)n(C)c(=O)n2C	3	6	62*	1
CN1C(=O)CSc2ccc(NC(=O)N3CCN(c4ccccn4)CC3)cc21	20	0	57*	x
CCCC(=O)n1nc(-c2ccco2)nc1SCc1ccccc1	3	1	7	48*
CCCC(C)c1nc(C(N)=O)c2[nH]c(=O)n(-c3ccc(OC)c(OC)c3)c2n1 (stereo not drawn)	8	7	-4	5
Nc1ncnc2c1ncn2[C@@H]1O[C@H](CNCc2cccc(C#Cc3ccccc3)c2)[C@@H](O)[C@H]1O	52*	3	-8	x
COc1cccc(-c2nc(CS(=O)(=O)CC(=O)NC3CCCC3)c(C)o2)c1	-3	0	2	10
Cc1ccc2nc(-c3ccccc3)cn2c1	39*	0	-32	-21
CCCn1nc(C(=O)Nc2nc(-c3ccccn3)cs2)c2ccccc2c1=O	10	3	86*	7
COC(=O)CCC(=O)c1oc2ccc(Br)cc2c1N	9	0	-9	-12
COc1cc(C(=O)N2CCN(C3CCCCC3)CC2)cc(OC)c1OC	-6	3	10	2
Cc1ccc(-c2nnc(Nc3ccc(CC(N)=O)cc3)c3ccccc23)cc1S(N)(=O)=O	19	0	0	-8
Cc1cc(Nc2cccc(Br)c2)c2ccccc2n1	11	0	-12	1
O=C(CSCc1cnn(-c2ccccc2)c1-n1cccc1)NCc1ccccn1	7	3	5	5
COc1cc(-c2cc(C(=O)NCc3ccco3)c3ccccc3n2)cc(OC)c1OC	39	0	59*	-1
COc1ccc([C@H]2/C=C\CN(S(=O)(=O)c3cccc4cccnc34)[C@@H](C)C(=O)N2Cc2ccc(F)cc2)cc1	-4	0	-2	-7
CCOCc1cnc(C)nc1NCC(=O)c1c(C)[nH]c2cc(C)ccc12	0	0	9	-3
COc1ccc(NC(=O)CN(C)C(=O)c2cc(-c3ccco3)nc3ccccc23)cc1	0	76*	11	3
CCOc1ccc(Nc2nc3ccccc3n3nnnc23)cc1	40*	3	6	0
CC(=O)Oc1ccc(C(=O)OCC(=O)c2c(N)n(C)c(=O)n(C)c2=O)cc1OC(C)=O	-9	0	65*	-9
CC(=Nc1ccc(C)cc1)c1sc2ccccc2c1O	37	0	-21	14
Cc1nnc2ccc(-c3cccc(NC(=O)c4ccc(Cl)nc4)c3)nn12	-8	0	63*	-4
CN=C1S/C(=C\c2ccc(SC)cc2)C(=O)N1C	-21	0	-9	1
O=[N+]([O-])c1cc(S(=O)(=O)N2CCCCCC2)ccc1Cl	-11	x	-8	x
Cc1cc(NCCOCCO)n2c(nc3ccccc32)c1C#N	x	2	5	-67
CCN(CC)c1ccc(CNc2ccc3c(c2)ncn3C(C)(C)C)cc1	8	0	-17	2
COc1ccc(CCCNC(=O)C2(C)Cc3c(-c4ccc(NC(C)=O)cc4)ccnc3O2)cc1 (stereo not drawn)	14	x	64*	x
Cc1ccc(OCC(=O)N/N=C/c2cccc3cccnc23)cc1	8	0	56*	3
Cc1cc(C(=O)N/N=C/c2cccc([N+](=O)[O-])c2)c2ccccc2n1	-42	4	49	-2
